ELG1 DNA repair = blocks ELG1-dependent DNA repair in HEK293T cells; AID 504467; 2.3% of 330,000 active; HEK293T ELG1-luciferase reporter, luminescence, 16 h; DNA damage induced by 5-fluorouridine; Potency, µM (highest dose often 46.1 µM), for the others: at the highest dose activity change, negative = inhibition, most hits filed as inhibitors; also: % is scaled to controls: 0 for no effect and ±100 for the full control effect; nearly all actives have a fitted effect of over 55% in size
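5-Fluorouridine DNA damage + compound/DMSO, 2,000 cells/well, 16 h, 37 °C/5% CO2. ONE-Glo, 30 min RT, luminescence. Readout = decrease in reporter signal.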
ELG1 genotox = genotoxicity induction in ELG1-luciferase HEK293T cells; HEK293T ELG1-luciferase reporter, luminescence, 16 h; Potency, µM (titrated, usually from 46 µM), inactives show top-dose activity change, positive = activation, most hits filed as activators; 1.3% of 330,000 active; AID 504466; also: % of control where 0% means no effect; nearly all actives have a fitted effect of over 60% in size
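Reporter readout depends on ELG1 protein level, which increases with genetic stress. After 16 hr compound exposure at 37 °C, luciferase activity was quantified using ONE-Glo.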
A-T KAP1 phos = potential ataxia-telangiectasia treatments restoring KAP-1 phosphorylation | AID 485349 | Potency, µM (highest dose often 57.5 µM), inactives show at the highest dose activation, usual class: activators | F2112 A-T fibroblasts, KAP-1 phosphorylation AlphaLISA; neocarzinostatin DNA damage 30 min before lysis | 0.19% of 320,000 active; also: % of control where 0% means no effect; nearly all actives have a fitted effect of over 45% in size
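hTERT-immortalized A-T patient fibroblasts (F2112), 500 cells/well in OPTI-MEM, 1% FBS, got compounds for 60 min, then NCS for 30 min at 37C. Lysates were then assayed for phospho-KAP-1 by AlphaLISA (anti-pKAP1 donor, anti-KAP1 acceptor beads), 6 hr at 25C.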
p53 reactivator = mutant p53 re-activation in reporter cells; H1299 p53-A138V BP100-luciferase reporter, luminescence, 24 h; Potency, µM (doses to about 92.2 µM), for inactives: at the top dose activity change, positive = activation, usual class: activators; 0.063% of 320,000 active; also: % of control where 0% means no effect; nearly all actives have a fitted effect of over 45% in size
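H1299 (p53-null), stable ts p53-A138V + BP100-Luc; 1000 cells/well, Opti-MEM/10% FBS; cpd 4 pt, 1:5; 24 h, 37 deg C, 5% CO2; detection reagent 10 min RT; luminescence.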
MCF10A rereplic = induces DNA re-replication in MCF 10a normal breast cells | 2.9% of 350,000 active | MCF 10A DNA re-replication, Hoechst nuclear intensity, 48 h | Potency, µM (series often up to 46.1 µM), inactives show at the highest dose activity, positive = re-replication, actives largely listed as activators; also: % of control where 0% means no effect; nearly all actives have a fitted effect of over 50% in size
SW480 rereplic = inducers of DNA re-replication in SW480 colon cancer cells; AID 624297; 1.8% of 340,000 active; SW480 DNA re-replication, Hoechst DNA content imaging, 48 h; Potency, µM (series often up to 46.1 µM), for inactives: at the top dose re-replication activation, usual class: activators; also: % of control where 0% means no effect; nearly all actives have a fitted effect of over 55% in size
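250 cells/well; 23 nL cpd via pin tool; 48 hr, 37 C, 5% CO2; Hoechst 40 min; imager read of total nuclear intensity, ex 405/em 500-530 nm.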
The depositor's hits bear a star; ? = inconclusive; nt = no result given; [ ] = another dose, or the depositor's remark. Sampled rows, rich in hits. Any-hit rate of the full collection: about 7.1%. Calls follow the shape of the dose curve; as a rule, active = well fitted curve in the direction sought with a large enough effect; inconclusive = small, poorly fitted or top-dose-only effect, or another doubt; inactive = no such curve, though single readings can be large; an effect the other way counts as inactive or inconclusive. Potency is read from the fitted curve at half-maximal effect.

SMILES	ELG1 DNA repair	ELG1 genotox	A-T KAP1 phos	p53 reactivator	MCF10A rereplic	SW480 rereplic
NC(=S)NN=Cc1nccc2ccccc12	nt	nt	nt	nt	?	2.9µM*
CCOC(=O)C1CCN(C(=O)c2cc(-c3ccncc3)nc3ccccc23)CC1	?	-4%	-7%	-7%	2%	-8%
COc1ccc(C(=O)Nc2cccc(C)c2)cc1S(=O)(=O)N1CCOCC1	?	5%	nt	-32%	18µM*	?
Cc1ccc(-c2ccccc2NC(=O)CCl)o1	0%	-2%	-7%	-9%	?	11%
C=CCOC(=O)C1=C(C)NC(SCC(=O)N(CC)CC)=C(C#N)C1c1ccccc1 (configuration not stated)	16µM*	-9%	6%	1%	?	-2%[9.22 µM]
Cc1nn(-c2ccccc2)c(Cl)c1/C=N/NC(=O)CCNc1n[nH]c(=O)[nH]c1=O	0%	-1%	20µM*	-1%	18%	-42%
Cc1ccccc1NC(=O)NC1CCCc2ccccc21 (configuration not stated)	-2%	-3%	-7%	-2%	-20%	2%
COc1ccc(C2C3=C(CCCC3=O)N(CC(=O)O)C3=C2C(=O)CCC3)cc1Cl	2%	1%	10%	11%	21µM*	?
CC(/C=N/NC(=O)c1cccc(F)c1)=C\c1ccccc1	?	?	-13%	5%	?	15µM*
O=C(O)c1ccc(Cn2cnc3c(=O)[nH]cnc32)cc1	nt	nt	nt	nt	0%	1%
CC(=O)Nc1ccc(S(=O)(=O)Nc2nc3ccccc3s2)cc1	13%	0%	-2%	-6%	18%	-2%
CCc1ccccc1NC(=O)c1ccc(Cn2cc([N+](=O)[O-])cn2)cc1	-12%	-7%	0%	-5%	-2%	1µM*
CCN(CC(=O)Nc1ccccc1OC)C(=O)CCOc1ccc(C(C)(C)C)cc1	-4%	16%	15%	-8%	22%	-2%
Cc1nc2ccccn2c1-c1csc(Nc2ccc(C(=O)O)cc2)n1	?	6%	-7%	-6%	12µM*	12µM*
COc1ccc(-c2cc(C(=O)Nc3cc(C)nn3-c3ccccc3)no2)cc1	23%	2%	nt	?	4%	5%
N/C(=N\OS(=O)(=O)c1ccc(Cl)cc1)c1ccccn1	?	23µM*	0%	?	-22%	3%
O=C(Nc1ccccc1N1CCCCC1)c1ccc(OC(F)F)cc1	-12%	0%	13%	4%	13µM*	26%
COc1ccc(-c2cccc(-c3cc(=O)oc4cc(OC)cc(OC)c34)c2)cc1	?	14%	-14%	16%	0.21µM*	0.23µM*
Cc1cc(C(=O)CN2C(=O)c3ccccc3C2=O)c(C)n1Cc1cccs1	?	?	-1%	16%	-4%	0%
Cc1cccc(N2CCN(C(=S)Nc3ccc4nc(N5CCN(C)CC5)cc(C)c4c3)CC2C)c1 (configuration not stated)	12%	?	-7%	0%	18µM*	18µM*
COc1ccc(NS(=O)(=O)c2ccc3c(c2)CCC(=O)N3)cc1O	11%	-2%	0%	5%	3%	-419%
COc1ccc(C2CC(c3cccs3)=NN2C(=O)CCl)cc1OC (configuration not stated)	?	-29%	10%	-13%	3.3µM*	2.1µM*
N#C/C(=C\c1cn(CCOc2ccccc2F)c2ccccc12)C(=O)NCc1cccs1	14%	6%	-4%	-3%	?	16%
NNc1nc2c(-c3ccc(F)cc3)nnn2c2ccccc12	?	?	6%	15%	23µM*	?
CCN(CC)c1ccc(/C=N/NC(=O)C(O)(c2ccccc2)c2ccccc2)o1	-16%	?	-3%	-24%	7.3µM*	?
SMILES	ELG1 DNA repair	ELG1 genotox	A-T KAP1 phos	p53 reactivator	MCF10A rereplic	SW480 rereplic
CN1CCC(=NNC(=O)c2cc(-c3ccc(Cl)cc3)n[nH]2)CC1	10%	0%	-7%	6%	18µM*	-52%
O=[N+]([O-])c1cc(/C=N\Nc2nc(-c3ccccc3)cs2)ccc1O	12%	1%	-7%	3%	29%	7%
COc1ccc(OCCOC(=O)Nc2ccccc2)cc1	-6%	0%	10%	6%	2%	-15%
O=C(c1cnn2c(C(F)F)cc(-c3ccccc3)nc12)N1CCN(Cc2ccc3c(c2)OCO3)CC1	?	-14%	1%	-15%	?	-5%
O=C(COC(=O)c1cc(Br)ccc1O)NC12CC3CC(CC(C3)C1)C2	6%	0%	10%	6%	0%	-10%
Cc1ccc(C(=O)N2CCCCC2)cc1NC1=C(Cl)C(=O)N(Cc2ccccc2)C1=O	18µM*	-12%	-8%	-9%	8.2µM*	?
CN1CCN(C(=O)/C=C/c2cn(-c3ccccc3)nc2-c2ccc3c(c2)OCCO3)CC1	10µM*	-8%	1%	-4%	?	?
O=C(NCc1cccnc1)/C(=C\c1ccc(-c2cccc(Cl)c2)o1)S(=O)(=O)c1ccccc1	16µM*	-19%	31%	-37%	7.3µM*	?
O=C(COC(=O)CNC(=O)c1ccccc1F)Nc1ncc(Cl)cc1Cl	0%	0%	-5%	5%	1%	-38%
COc1ccc(-c2sc3ccccc3c2C#CC2(O)CCCCC2)cc1	19%	1%	32µM*	7%	?	?
